High-throughput results as filed in PubChem.
Eya2 inh: qHTS Assay for Inhibitors of the Phosphatase Activity of Eya2; Protein phosphatase EYA2 (Homo sapiens), O00167; recombinant Eya2, OMFP fluorescence dephosphorylation (OMFP is methylfluorescein phosphate); Potency, µM (titrated, usually from 76.9 µM), inactives show at the top dose activity, negative = inhibition, actives largely listed as inhibitors; 0.006% of 330,000 active; AID 488837, 2010; also: % is scaled to controls: 0 for no effect and ±100 for the full control effect
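Eya2 protein (added as 0.2 uM solution) was preincubated with compound for 10 min at ambient temperature in 50 mM HEPES pH 7.5, 50 mM NaCl, 5 uM MgCl2, 0.05% BSA, 1 mM DTT. OMFP (added at 50 uM) then reacted 10 min; fluorescence read at 485/525 nm.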
ALOX12 inh: Primary qHTS assay for inhibitors of human arachidonate 12S-lipoxygenase (ALOX12): Round 2; Polyunsaturated fatty acid lipoxygenase ALOX12 (Homo sapiens), P18054; purified 12hLO, xylenol orange hydroperoxide absorbance; Potency, µM (titrated, usually from 108 µM), for the others: top-dose activity change, negative = inhibition, hits mostly inhibitors; 1.1% of 580,000 active; AID 1671190, 2021; also: % is scaled to controls: 0 for no effect and ±100 for the full control effect
Target sequence (P18054 whole entry, looked up): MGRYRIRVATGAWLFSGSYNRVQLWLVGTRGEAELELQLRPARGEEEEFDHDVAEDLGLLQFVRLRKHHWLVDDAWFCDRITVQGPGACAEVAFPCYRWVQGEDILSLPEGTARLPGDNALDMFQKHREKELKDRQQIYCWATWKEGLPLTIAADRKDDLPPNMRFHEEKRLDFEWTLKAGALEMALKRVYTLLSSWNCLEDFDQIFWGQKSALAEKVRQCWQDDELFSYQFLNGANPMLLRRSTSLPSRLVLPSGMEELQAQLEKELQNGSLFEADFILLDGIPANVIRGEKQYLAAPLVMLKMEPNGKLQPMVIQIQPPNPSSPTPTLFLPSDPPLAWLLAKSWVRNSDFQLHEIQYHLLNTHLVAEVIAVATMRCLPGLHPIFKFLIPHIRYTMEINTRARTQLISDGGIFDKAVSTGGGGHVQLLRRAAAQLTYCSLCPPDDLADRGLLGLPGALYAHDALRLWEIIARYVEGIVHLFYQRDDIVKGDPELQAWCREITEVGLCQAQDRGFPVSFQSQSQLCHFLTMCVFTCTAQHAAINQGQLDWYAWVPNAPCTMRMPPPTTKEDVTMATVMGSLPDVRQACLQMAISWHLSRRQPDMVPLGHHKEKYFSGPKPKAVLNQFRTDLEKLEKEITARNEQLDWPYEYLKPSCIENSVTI
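Purified human 12hLO (150 nM final) in 25 mM Hepes, 0.01% Triton X-100, pH 7.0 was preincubated 15 min at room temperature with compound. Then 40 uM arachidonic acid was added, 30 min. Hydroperoxide was read by Fe-XO absorbance ratio 573/405 nm.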
USP2a inh: qHTS Assay for Inhibitors of Ubiquitin-specific Protease USP2a Using CHOP2 as the Reporter; USP2 core, Ub-CHOP2 coupled fluorogenic reporter, 485/531; Potency, µM (top dose mostly 38.3 µM), for the others: at the highest dose activity change, negative = inhibition, usual class: inhibitors; 0.01% of 330,000 active; AID 463254, 2010;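 also: plate controls were DMSO wells for no effect and full inhibition by NEM control for full effect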
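USP2 core (10nM final) preincubated 30min RT with compound in 20mM Tris-HCl pH 8.0, 2mM CaCl2, 2mM beta-mercaptoethanol, 0.05% CHAPS; 25nM Ub-CHOP2 plus 25nM reporter substrate added, fluorescence (Ex485/Em531) read after 60min.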
TSG101-PTAP inh: qHTS Assay for Iinhibitors of HIV-1 Budding by Blocking the Interaction of PTAP/TSG101. AID 493005, 2010. Fluorescence polarization, FITC-PTAP peptide / Tsg101 binding. Potency, µM (doses to about 115 µM), inactives show top-dose activity change, negative = inhibition, most hits filed as inhibitors. 340,000 tested, under 10 active. Tumor susceptibility gene 101 protein (Homo sapiens), Q99816; active = well fitted inhibition curve with a large enough effect in the main read-out, with a control signal flat, not every such curve was filed as active; inconclusive = small, poorly fitted or top-dose-only effect, or effect the other way, or a change in a side signal; inactive = no such curve, though single readings can be large or run the other way; also: % of control where 0% means no effect
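Compounds were pin-transferred onto Tsg101 binding domain (10 uM final) in HEPES pH 7.5 buffer, then FITC-PTAP peptide was added at 50 nM final. After 20 min at RT, polarization reported peptide displacement across a qHTS concentration series.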
The depositor's hits bear a star; ? = inconclusive; . = no result shown; ! = not active in a repeat; [ ] = remark or other dose. Hits are enriched below; roughly 1.1% of the tested compounds scored in any of these assays. Unless noted, calls follow the shape of the dose curve; as a rule, active = well fitted curve in the direction sought with a large enough effect; inconclusive = small, poorly fitted or top-dose-only effect, or another doubt; inactive = no such curve, though single readings can be large; an effect the other way counts as inactive or inconclusive. Potency is read from the fitted curve at half-maximal effect.

SMILES | Eya2 inh | ALOX12 inh | USP2a inh | TSG101-PTAP inh
C=CC(=O)N1C/C(=C/c2ccc(F)cc2)C(=O)/C(=C\c2ccc(F)cc2)C1 | . | 7.94µM* | . | 0.6%
Cc1ccc(-c2nn(-c3ccccc3)cc2C=C2C(=O)CC(C)(C)CC2=O)cc1 | 11.4% | 7.94µM* | 3.8% | -6.2%
Cc1ccc(CNC(=O)c2cc(-c3ccc(C)c(C)c3)nc3ccccc23)cc1 | . | -18.0% | . | .
O=C(NC1(O)C(=O)c2ccccc2C1=O)c1ccccc1 | 6.9% | 31.6µM* | 0.7% | -0.1%
COc1ccc(-c2cnc(C)o2)cc1S(=O)(=O)Nc1ccc(C)c(F)c1 | . | 50.1µM*! | . | .
Cn1ccc2c(N3CCCC3)cc3c(c21)C1CCC3C1 (stereo unspecified) | . | 44.7µM* | . | .
COc1ccc(C2CC(=O)Nc3c2ncn3-c2cccc(C(F)(F)F)c2)cc1OC (stereo unspecified) | . | 28.2µM* | . | .
CC(NC(=O)/C(C#N)=C1\N=C(NC(=O)c2ccco2)c2ccccc21)c1ccccc1 (stereo unspecified) | 56.2µM* | ? | -1.6% | -0.1%
COc1ccc(NC(=O)Nc2sc(NS(=O)(=O)c3ccccc3)nc2C)cc1 | 6.9% | 22.4µM* | 3.6% | -7.0%
CCCC(C)NC(=O)Nc1cc(C(=O)NC2CC2)ccc1C (stereo unspecified) | . | 12.5% | . | .
Cc1ccc(-n2cc(CN3CCCCC3C(N)=O)c(-c3cccc(C)c3)n2)cc1 (stereo unspecified) | . | -3.0% | . | .
CCOC(=O)C(O)(NC(=O)NC(C)=O)C(F)(F)F (stereo unspecified) | . | -24.0% | . | .
COc1cc(-c2nnc(-c3cccc4ccccc34)o2)cc(OC)c1OC | . | -10.7% | . | .
Nc1nc2c(s1)C(c1cccc(F)c1)CC(=O)N2 (stereo unspecified) | . | 15.8µM* | . | .
COc1ccc2c(c1)OC[C@H]1[C@H]2N2C(=O)CN(Cc3ccco3)C(=O)[C@@]2(C)[C@H]1c1ccccc1 | -4.6% | 7.08µM* | -1.0% | 0.2%
CCOc1cccc(C2C(C(=O)c3ccc(C)o3)=C(O)C(=O)N2Cc2ccncc2)c1 (stereo unspecified) | -0.5% | ? | -2.5% | -5.9%
COc1ccc(CN2Cc3[nH]nc(-c4ccc(N5CCN(C)CC5)cc4)c3CC2=O)cc1 | . | -6.8%[176 µM] | . | .
CCCCCCCCOS(=O)(=O)O | . | 2.8%[176 µM] | . | .
CCCCc1c(C)nc2cc(-c3ccco3)[nH]n2c1=O | 18.5% | ? | 0.6% | 0.1%
Cc1ccc(NS(=O)(=O)c2ccc(-c3cnc(C4CC4)o3)cc2)cc1N(C)C | . | -8.7% | . | .
CC(C)C[C@@H](CN1CCCC1CN1C(=S)NC[C@@H]1Cc1ccccc1)N1C[C@H](Cc2ccccc2)N(CC2CCCCCC2)C1=S (stereo partly specified) | . | 35.5µM* | . | .
COc1ccc(CNC(=O)C[C@H]2C[C@H](C(=O)N3CCOCC3)[C@@]3(CCC4CCCC4)c4[nH]c5cc(-c6ccco6)ccc5c4CCN3C2=O)cc1OC | 7.5% | 39.8µM* | -7.8% | 0.5%
Oc1c(Br)cc(C2N=C(c3ccccc3)NO2)cc1Br (stereo unspecified) | 17.1% | 28.2µM* | 1.2% | -1.2%
CCn1c(SCC(N)=O)nnc1-c1ccco1 | 15.4% | 1.0% | -2.0% | -2.3%
Cc1ccc(-c2ccc(/C=C/C(=O)c3ccccc3)o2)cc1Cl | . | 11.2µM* | . | .
SMILES | Eya2 inh | ALOX12 inh | USP2a inh | TSG101-PTAP inh
COc1ccccc1-c1noc(CSc2nnc(-c3cccs3)n2C2CC2)n1 | . | 51.6% | . | .
COC(=O)C(N)Cc1ccc(O)c(O)c1 (stereo unspecified) | 3.3% | 6.31µM* | 1.7% | -0.7%
CN(C)c1ccc(C2/C(=C(/O)c3ccc(Br)cc3)C(=O)C(=O)N2C)cc1 (stereo unspecified) | -8.8% | 5.62µM* | 5.4% | -2.1%
CC1(COc2cccnc2)COc2ccc(C(=O)NCCc3ccccc3)cc2N1 (stereo unspecified) | . | 53.6%[176 µM] | . | .
C=CCNC(=S)NS(=O)(=O)c1cccs1 | 6.4% | 1.12µM* | 11.4% | -5.8%
COc1ccc(-c2cc(N3CCCN(C(=O)c4cc5ccccc5[nH]4)CC3)n[nH]2)cc1 | . | 4.8% | . | .
CC(=O)Nc1ccc2sn(-c3ccccc3)c(=O)c2c1 | . | 1.12µM* | . | .
CCN(CC)CCCN(C/C=C/c1ccccc1)C/C=C/c1ccccc1 | . | 0.708µM* | . | .
COc1cc2c(cc1C1C(C#N)=C(N)OC3=C1C(=O)CC(C)(C)C3)OCO2 (stereo unspecified) | 3.3% | 0.0% | 3.1% | -1.3%
